Holding throughout (experiment): DAPPL (digital affinity profiling via proximity ligation, sequencing); 10 mM Tris-HCl pH 7.5, 50 mM NaCl, 1 mM DTT, 4% glycerol, room temperature, 30 min; GST-TFs on glutathione beads, 16-mer random dsDNA library, 0.1% formaldehyde crosslink after washing; high values mean tight binding
In one experiment the target is T1, FEV (Homo sapiens, UniProt Q99581 1-238).
T1 sequence: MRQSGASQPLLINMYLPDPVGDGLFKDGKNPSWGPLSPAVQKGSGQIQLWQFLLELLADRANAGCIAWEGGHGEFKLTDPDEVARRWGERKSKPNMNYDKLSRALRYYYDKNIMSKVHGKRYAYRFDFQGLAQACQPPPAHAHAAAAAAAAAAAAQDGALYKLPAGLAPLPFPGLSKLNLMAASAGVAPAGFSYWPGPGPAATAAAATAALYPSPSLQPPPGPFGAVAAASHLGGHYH
Particulars: protein: recombinant; tags: N-terminal GST; dsDNA, one strand shown. An outline of the steps: (§1)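 Yeast served to express human transcription factors as GST fusions, which were then captured on glutathione beads and labelled with DNA barcodes. Pooled with a tag-only sample, they were incubated with 200 nmole of a 16-mer random double-stranded DNA library for 30 min at room temperature in Tris/NaCl/DTT/glycerol buffer, washed, crosslinked with 0.1% formaldehyde, ligated by proximity, amplified by PCR and sequenced. Dividing each hexamer's read frequency for a factor by its frequency for the tag-only sample gives the binding signal.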

A further experiment addresses ETV5 (Homo sapiens, UniProt P41161 1-510). The settings on record: protein: recombinant; tags: N-terminal GST; dsDNA, one strand shown. The essentials: as §1
The next experiment addresses HSF1 (Homo sapiens, UniProt Q00613 1-529). Particulars: protein: recombinant; tags: N-terminal GST; chain copies: 3; dsDNA, one strand shown. The essentials: as §1
For a further experiment, the target named is T2, SPIC (Homo sapiens, UniProt Q8N5J4 1-248).
T2 sequence: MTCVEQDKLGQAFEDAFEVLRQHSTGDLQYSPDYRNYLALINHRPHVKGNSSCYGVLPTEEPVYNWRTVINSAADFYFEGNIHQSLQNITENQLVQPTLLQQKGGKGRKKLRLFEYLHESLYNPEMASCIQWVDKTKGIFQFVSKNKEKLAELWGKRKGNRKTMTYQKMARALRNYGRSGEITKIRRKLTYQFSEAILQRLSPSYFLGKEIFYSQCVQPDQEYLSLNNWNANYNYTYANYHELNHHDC
The settings on record: protein: recombinant; tags: N-terminal GST; dsDNA, one strand shown. An outline of the steps: as §1

For another experiment, the target named is ELF4 (Homo sapiens, UniProt Q99607 1-663). Particulars: protein: recombinant; tags: N-terminal GST; dsDNA, one strand shown. The essentials: as §1
A further experiment has as its target T3, ELK4 (Homo sapiens, UniProt P28324-2 1-405).
T3 sequence: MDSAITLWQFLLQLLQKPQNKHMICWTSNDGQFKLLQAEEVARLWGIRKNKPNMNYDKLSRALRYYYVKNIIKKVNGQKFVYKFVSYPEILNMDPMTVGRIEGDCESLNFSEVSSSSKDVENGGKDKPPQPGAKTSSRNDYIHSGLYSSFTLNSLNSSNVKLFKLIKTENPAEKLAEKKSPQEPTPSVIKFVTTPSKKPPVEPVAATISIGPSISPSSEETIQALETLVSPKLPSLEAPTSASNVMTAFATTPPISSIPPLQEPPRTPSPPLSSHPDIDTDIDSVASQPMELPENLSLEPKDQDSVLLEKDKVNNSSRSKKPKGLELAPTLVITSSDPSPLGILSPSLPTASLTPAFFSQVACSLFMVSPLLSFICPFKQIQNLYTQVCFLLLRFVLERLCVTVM
Particulars: protein: recombinant; tags: N-terminal GST; dsDNA, one strand shown. An outline of the steps:
as §1

The target of the next experiment is T4, ETV2 (Homo sapiens, UniProt O00321 1-342).
T4 sequence: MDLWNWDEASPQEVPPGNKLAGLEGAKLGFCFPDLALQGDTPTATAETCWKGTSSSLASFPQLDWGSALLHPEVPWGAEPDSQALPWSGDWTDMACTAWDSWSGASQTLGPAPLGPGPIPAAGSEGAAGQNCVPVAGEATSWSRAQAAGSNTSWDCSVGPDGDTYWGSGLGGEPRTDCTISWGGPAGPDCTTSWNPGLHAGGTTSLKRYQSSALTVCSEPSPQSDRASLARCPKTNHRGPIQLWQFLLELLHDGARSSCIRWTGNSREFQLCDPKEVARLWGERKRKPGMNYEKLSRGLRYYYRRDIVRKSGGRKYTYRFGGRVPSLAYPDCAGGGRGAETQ
Particulars: protein: recombinant; tags: N-terminal GST; dsDNA, one strand shown. An outline of the steps: as §1

Another experiment has as its target T5, ELF3 (Homo sapiens, UniProt P78545 1-371).
T5 sequence: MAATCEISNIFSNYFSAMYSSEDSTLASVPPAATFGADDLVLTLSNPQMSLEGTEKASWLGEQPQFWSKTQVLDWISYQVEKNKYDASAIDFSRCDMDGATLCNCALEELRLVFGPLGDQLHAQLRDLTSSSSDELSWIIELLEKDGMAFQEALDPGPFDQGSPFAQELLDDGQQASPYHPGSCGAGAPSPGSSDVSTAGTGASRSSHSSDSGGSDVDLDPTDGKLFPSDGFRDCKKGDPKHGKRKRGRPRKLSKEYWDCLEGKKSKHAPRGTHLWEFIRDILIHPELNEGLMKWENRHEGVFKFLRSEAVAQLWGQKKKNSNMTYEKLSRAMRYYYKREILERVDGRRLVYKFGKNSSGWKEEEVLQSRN
Particulars: protein: recombinant; tags: N-terminal GST; dsDNA, one strand shown. The essentials: as §1

Another experiment concerns the target CRX (Homo sapiens, UniProt O43186 1-299). Particulars: protein: recombinant; tags: N-terminal GST; dsDNA, one strand shown. An outline of the steps: as §1
The target in another experiment is ETV1 (Homo sapiens, UniProt P50549 1-477). Particulars: protein: recombinant; tags: N-terminal GST; dsDNA, one strand shown. The essentials:
as §1

ELF4, sequence (Q99607 whole entry): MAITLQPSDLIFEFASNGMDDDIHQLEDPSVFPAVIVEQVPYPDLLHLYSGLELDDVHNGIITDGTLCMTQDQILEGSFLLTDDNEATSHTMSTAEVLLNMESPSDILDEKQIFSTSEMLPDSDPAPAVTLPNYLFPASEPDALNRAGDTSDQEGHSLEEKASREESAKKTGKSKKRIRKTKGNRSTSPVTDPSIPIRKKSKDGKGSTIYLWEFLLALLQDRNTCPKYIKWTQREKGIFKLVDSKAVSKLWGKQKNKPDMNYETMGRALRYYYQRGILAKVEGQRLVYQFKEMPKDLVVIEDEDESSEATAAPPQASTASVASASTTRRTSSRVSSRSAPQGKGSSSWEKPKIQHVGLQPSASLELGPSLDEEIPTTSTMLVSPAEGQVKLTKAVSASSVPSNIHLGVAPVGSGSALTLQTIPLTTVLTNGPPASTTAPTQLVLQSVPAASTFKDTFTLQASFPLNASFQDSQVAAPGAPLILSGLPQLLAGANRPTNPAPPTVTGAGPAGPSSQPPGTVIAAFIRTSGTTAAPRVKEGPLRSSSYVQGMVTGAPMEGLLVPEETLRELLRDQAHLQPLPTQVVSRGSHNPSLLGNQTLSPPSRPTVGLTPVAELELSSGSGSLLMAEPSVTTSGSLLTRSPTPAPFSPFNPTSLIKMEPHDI
HSF1, sequence (Q00613 whole entry): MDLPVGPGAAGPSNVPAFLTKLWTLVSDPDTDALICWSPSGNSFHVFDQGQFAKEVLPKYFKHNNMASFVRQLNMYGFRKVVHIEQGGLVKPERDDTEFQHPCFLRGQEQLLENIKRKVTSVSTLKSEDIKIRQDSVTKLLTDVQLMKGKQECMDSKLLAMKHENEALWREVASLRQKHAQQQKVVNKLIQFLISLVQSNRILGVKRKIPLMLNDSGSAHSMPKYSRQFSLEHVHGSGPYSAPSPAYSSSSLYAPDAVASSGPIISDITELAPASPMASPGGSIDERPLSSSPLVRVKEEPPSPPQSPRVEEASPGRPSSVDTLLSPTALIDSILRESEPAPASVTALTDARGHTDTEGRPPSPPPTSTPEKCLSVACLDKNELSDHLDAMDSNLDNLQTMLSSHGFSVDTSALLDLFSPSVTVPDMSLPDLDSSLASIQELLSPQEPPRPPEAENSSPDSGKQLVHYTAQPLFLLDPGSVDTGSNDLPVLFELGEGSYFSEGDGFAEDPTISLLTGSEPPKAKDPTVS
ETV5, sequence (P41161 whole entry): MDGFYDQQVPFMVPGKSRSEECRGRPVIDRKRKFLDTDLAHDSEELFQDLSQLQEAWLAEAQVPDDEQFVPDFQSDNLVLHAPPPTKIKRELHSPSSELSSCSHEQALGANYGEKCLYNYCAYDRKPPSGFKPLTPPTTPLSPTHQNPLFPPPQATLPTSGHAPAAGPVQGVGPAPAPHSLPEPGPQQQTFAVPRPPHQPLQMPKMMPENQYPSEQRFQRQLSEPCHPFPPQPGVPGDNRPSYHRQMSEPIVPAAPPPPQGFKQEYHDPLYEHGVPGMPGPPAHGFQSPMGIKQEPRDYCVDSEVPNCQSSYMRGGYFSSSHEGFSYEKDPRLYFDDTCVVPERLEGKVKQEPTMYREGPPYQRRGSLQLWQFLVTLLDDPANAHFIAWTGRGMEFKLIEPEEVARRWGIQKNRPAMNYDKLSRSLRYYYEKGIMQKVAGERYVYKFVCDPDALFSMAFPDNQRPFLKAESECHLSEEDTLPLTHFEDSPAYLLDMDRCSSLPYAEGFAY
CRX, sequence (O43186 whole entry): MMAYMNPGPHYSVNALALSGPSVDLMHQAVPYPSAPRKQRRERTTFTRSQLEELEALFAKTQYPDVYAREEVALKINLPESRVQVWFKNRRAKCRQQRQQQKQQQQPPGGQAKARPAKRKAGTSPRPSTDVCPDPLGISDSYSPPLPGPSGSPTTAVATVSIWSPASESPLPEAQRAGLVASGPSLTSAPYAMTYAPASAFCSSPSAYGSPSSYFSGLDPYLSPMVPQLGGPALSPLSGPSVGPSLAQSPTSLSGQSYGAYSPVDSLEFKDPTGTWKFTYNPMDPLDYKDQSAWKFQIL
ETV1, sequence (P50549 whole entry): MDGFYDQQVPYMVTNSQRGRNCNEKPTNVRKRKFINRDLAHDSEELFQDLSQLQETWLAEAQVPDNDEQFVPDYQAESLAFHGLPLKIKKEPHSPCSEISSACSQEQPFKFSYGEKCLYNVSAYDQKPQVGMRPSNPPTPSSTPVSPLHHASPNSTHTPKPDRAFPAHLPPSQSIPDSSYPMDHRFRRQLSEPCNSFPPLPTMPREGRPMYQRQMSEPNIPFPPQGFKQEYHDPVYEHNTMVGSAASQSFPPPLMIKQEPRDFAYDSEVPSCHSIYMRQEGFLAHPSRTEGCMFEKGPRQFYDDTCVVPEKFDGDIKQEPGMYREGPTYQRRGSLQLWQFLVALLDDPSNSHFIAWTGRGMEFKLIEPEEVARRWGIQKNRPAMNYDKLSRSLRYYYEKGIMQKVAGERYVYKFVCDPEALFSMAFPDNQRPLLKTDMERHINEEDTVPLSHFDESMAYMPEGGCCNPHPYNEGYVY

Regarding TTTCTG, the binding signal with FEV was 1.32 fold enrichment (6-mer frequency, TF over GST control); with ETV5, 1.31 fold enrichment (6-mer frequency, TF over GST control); with HSF1 it was 2.33 fold enrichment (6-mer frequency, TF over GST control); with SPIC it was 1.3 fold enrichment (6-mer frequency, TF over GST control); in the experiment with ELF4 it was 1.39 fold enrichment (6-mer frequency, TF over GST control); with ELK4 it was 1.52 fold enrichment (6-mer frequency, TF over GST control). The binding signal was 1.36 fold enrichment (6-mer frequency, TF over GST control) with ETV2; 1.44 fold enrichment (6-mer frequency, TF over GST control) with ELF3; 1.45 fold enrichment (6-mer frequency, TF over GST control) with CRX; 1.3 fold enrichment (6-mer frequency, TF over GST control) in the experiment with ETV1.
CCTAAC: the binding signal with FEV was 1.38 fold enrichment (6-mer frequency, TF over GST control); in the experiment with ETV5, 1.42 fold enrichment (6-mer frequency, TF over GST control); with HSF1 it was 1.19 fold enrichment (6-mer frequency, TF over GST control); with SPIC, 1.49 fold enrichment (6-mer frequency, TF over GST control); in the experiment with ELF4, 1.53 fold enrichment (6-mer frequency, TF over GST control); with ELK4, 1.36 fold enrichment (6-mer frequency, TF over GST control). The binding signal in the experiment with ETV2 was 1.41 fold enrichment (6-mer frequency, TF over GST control); with ELF3, 1.51 fold enrichment (6-mer frequency, TF over GST control); with CRX, 1.25 fold enrichment (6-mer frequency, TF over GST control); in the experiment with ETV1 it was 1.35 fold enrichment (6-mer frequency, TF over GST control).
As for AATATT, the binding signal with FEV was 1.3 fold enrichment (6-mer frequency, TF over GST control); in the experiment with ETV5, 1.4 fold enrichment (6-mer frequency, TF over GST control); with HSF1, 1.93 fold enrichment (6-mer frequency, TF over GST control); with SPIC, 1.45 fold enrichment (6-mer frequency, TF over GST control); with ELF4, 1.38 fold enrichment (6-mer frequency, TF over GST control); with ELK4, 1.35 fold enrichment (6-mer frequency, TF over GST control). The binding signal is 1.23 fold enrichment (6-mer frequency, TF over GST control) in the experiment with ETV2; 1.36 fold enrichment (6-mer frequency, TF over GST control) with ELF3; 1.61 fold enrichment (6-mer frequency, TF over GST control) with CRX; 1.36 fold enrichment (6-mer frequency, TF over GST control) with ETV1.
With CCCCCA, the binding signal in the experiment with FEV was 1.21 fold enrichment (6-mer frequency, TF over GST control); in the experiment with ETV5, 1.19 fold enrichment (6-mer frequency, TF over GST control); in the experiment with HSF1, 1.06 fold enrichment (6-mer frequency, TF over GST control); with SPIC it was 1.16 fold enrichment (6-mer frequency, TF over GST control); with ELF4 it was 1.2 fold enrichment (6-mer frequency, TF over GST control); in the experiment with ELK4 it was 1.19 fold enrichment (6-mer frequency, TF over GST control). The binding signal was 1.4 fold enrichment (6-mer frequency, TF over GST control) with ETV2; 1.3 fold enrichment (6-mer frequency, TF over GST control) with ELF3; 1.02 fold enrichment (6-mer frequency, TF over GST control) with CRX; 1.18 fold enrichment (6-mer frequency, TF over GST control) in the experiment with ETV1.
As for ATCACT, the binding signal is 1.25 fold enrichment (6-mer frequency, TF over GST control) with FEV; 1.2 fold enrichment (6-mer frequency, TF over GST control) in the experiment with ETV5; 1.14 fold enrichment (6-mer frequency, TF over GST control) in the experiment with HSF1; 1.34 fold enrichment (6-mer frequency, TF over GST control) with SPIC; 1.23 fold enrichment (6-mer frequency, TF over GST control) with ELF4; 1.45 fold enrichment (6-mer frequency, TF over GST control) with ELK4. In addition, the binding signal is 1.29 fold enrichment (6-mer frequency, TF over GST control) in the experiment with ETV2; 1.35 fold enrichment (6-mer frequency, TF over GST control) in the experiment with ELF3; 1.29 fold enrichment (6-mer frequency, TF over GST control) in the experiment with CRX; 1.2 fold enrichment (6-mer frequency, TF over GST control) in the experiment with ETV1.
As to CGCTCT, the binding signal with FEV is 1.27 fold enrichment (6-mer frequency, TF over GST control); with ETV5, 1.34 fold enrichment (6-mer frequency, TF over GST control); in the experiment with HSF1 it was 1.17 fold enrichment (6-mer frequency, TF over GST control); with SPIC, 1.31 fold enrichment (6-mer frequency, TF over GST control); with ELF4 it was 1.39 fold enrichment (6-mer frequency, TF over GST control); in the experiment with ELK4 it was 1.07 fold enrichment (6-mer frequency, TF over GST control). Moreover, the binding signal with ETV2 is 1.12 fold enrichment (6-mer frequency, TF over GST control); with ELF3 it was 1.24 fold enrichment (6-mer frequency, TF over GST control); with CRX, 1.05 fold enrichment (6-mer frequency, TF over GST control); with ETV1, 1.25 fold enrichment (6-mer frequency, TF over GST control).
CTTACA: the binding signal with FEV is 1.18 fold enrichment (6-mer frequency, TF over GST control); with ETV5, 1.31 fold enrichment (6-mer frequency, TF over GST control); with HSF1 it was 1.31 fold enrichment (6-mer frequency, TF over GST control); in the experiment with SPIC, 1.27 fold enrichment (6-mer frequency, TF over GST control); with ELF4, 1.25 fold enrichment (6-mer frequency, TF over GST control); with ELK4, 1.3 fold enrichment (6-mer frequency, TF over GST control). The binding signal with ETV2 was 1.28 fold enrichment (6-mer frequency, TF over GST control); with ELF3, 1.41 fold enrichment (6-mer frequency, TF over GST control); in the experiment with CRX, 1.6 fold enrichment (6-mer frequency, TF over GST control); with ETV1, 1.24 fold enrichment (6-mer frequency, TF over GST control).
AATCAT: the binding signal with FEV is 1.1 fold enrichment (6-mer frequency, TF over GST control); in the experiment with ETV5 it was 1.15 fold enrichment (6-mer frequency, TF over GST control); with HSF1 it was 1.27 fold enrichment (6-mer frequency, TF over GST control); with SPIC it was 1.14 fold enrichment (6-mer frequency, TF over GST control); with ELF4, 1.06 fold enrichment (6-mer frequency, TF over GST control); in the experiment with ELK4, 1.12 fold enrichment (6-mer frequency, TF over GST control). The binding signal was 1.21 fold enrichment (6-mer frequency, TF over GST control) in the experiment with ETV2; 1.17 fold enrichment (6-mer frequency, TF over GST control) with ELF3; 1.39 fold enrichment (6-mer frequency, TF over GST control) in the experiment with CRX; 1.15 fold enrichment (6-mer frequency, TF over GST control) in the experiment with ETV1.

(Values after PMC7862700, “An all-to-all approach to the identification of sequence-specific readers for epigenetic DNA modifications on cytosine”.)
